Results filed as inconclusive are left out. A call without a number means that no potency is given here. Active and inactive are the calls of the source. Calls come from the whole dose curve; as a rule, active = well fitted inhibition curve with a large enough effect; inconclusive = small, poorly fitted or top-dose-only effect; inactive = flat fitted curve, though single readings scatter.
Tested on: PC26
Test: qHTS profiling for inhibitors of Plasmodium falciparum proliferation (AID 504749); note: nearly all actives have a fitted effect of over 60% in size
Conditions: P. falciparum in erythrocytes, SYBR Green DNA, 72 h; series mostly up to 28.7 µM
Procedure, shortened: (§1)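 P. falciparum-infected erythrocytes (0.3% parasitemia, 2.5% hematocrit) incubated with compound 72 h at 37 C, 5% CO2. Parasite DNA detected by SYBR Green after lysis, overnight at room temperature; normalised to 0.29 uM artemisinin and DMSO.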
Potency is the fitted concentration of half-maximal effect.

Compound	Potency
COc1ccc(OC)c(C(O)C(C)N)c1 (centres undefined)	inactive
CCON=O	inactive
COC([CH2][Hg])CNC(=O)c1ccccc1OCC(=O)O (centres undefined)	inactive
CC(C)(O)C1C2OC(=O)C1C1(O)CC3OC34C(=O)OC2C14C (centres undefined)	inactive
C[CH2][Hg][S]c1ccccc1C(=O)O	3.79 µM (active)
O=C1C2CC=CCC2C(=O)N1SC(Cl)(Cl)Cl (centres undefined)	inactive
N#CN	inactive
O=C1CCCCC1CN1CCCCC1 (centres undefined)	inactive
CN1C2CCC1CC(OC(c1ccccc1)c1ccc(Cl)cc1)C2 (centres undefined)	7.57 µM (active)
COC1=CC=C2[C@H]3Cc4ccc(OC)c5c4[C@@]2(CCN3C)[C@H]1O5	inactive
S=C=S	inactive
O=[N+]([O-])C(Br)(CO)CO	inactive
COc1ccc2c3c1O[C@H]1C(=O)CC[C@H]4[C@@H](C2)N(C)CC[C@]314	inactive
CC(=O)O[C@H]1CC[C@H]2[C@@H]3CCC4=CC(=O)CCC4=C3C=C[C@]12C	inactive
CCCCCCCCOC(=O)c1ccccc1C(=O)OCCCCCCCC	inactive
O=C1CCO1	inactive
O=C(CS(=O)C(c1ccccc1)c1ccccc1)NO (centres undefined)	inactive
C=CCN1CC[C@]23c4c5ccc(O)c4O[C@H]2[C@@H](O)C=C[C@H]3[C@H]1C5	inactive
O=c1[nH]cc(N(CCCl)CCCl)c(=O)[nH]1	inactive

Compound	Potency
C/C(=C\c1csc(C)n1)[C@@H]1C[C@@H]2O[C@]2(C)CCC[C@H](C)[C@H](O)[C@@H](C)C(=O)C(C)(C)[C@@H](O)CC(=O)O1	0.0034 µM (active)
CCC(N)Cc1c[nH]c2ccccc12 (centres undefined)	inactive
C#CC(C)(O)CC (centres undefined)	inactive
CCCCNCC(O)c1ccc(O)cc1 (centres undefined)	inactive
O[C@H]1[C@H]2[C@H](O)CCCN2C[C@H]1O	inactive
C=CCN1CCC23c4c5ccc(O)c4O[C@H]2C(=O)CC[C@@]3(O)C1C5 (some centres undefined)	inactive
CC(=O)OO	inactive
[N-]=[N+]=CC(=O)OCC(N)C(=O)O (centres undefined)	inactive
CC(C)CCON=O	inactive
CC(C)(C)c1cc(O)ccc1O	12 µM (active)
COCC(C)N(C(=O)CCl)c1c(C)csc1C (centres undefined)	inactive
C[N+]1(C)CCCCC1COC(=O)C(O)(c1ccccc1)c1ccccc1 (centres undefined)	inactive
CCC1(c2ccccc2)C(=O)NC(=O)NC1=O	inactive
C[N+]1(C)C2CCC1CC(OC(=O)c1c[nH]c3ccccc13)C2 (centres undefined)	inactive
O=S(=O)(O)c1cc(O)ccc1O	inactive
FC(F)OC(F)(F)C(F)Cl (centres undefined)	inactive
CNC1(c2ccccc2Cl)CCCCC1=O (centres undefined)	inactive
c1ccc2sc(SNC3CCCCC3)nc2c1	inactive

Tested on: PC49
Test: as above
Conditions: P. falciparum in erythrocytes, SYBR Green DNA, 72 h; series mostly up to 28.7 µM
Procedure, shortened: as §1

Compound	Potency
COc1ccc(OC)c(C(O)C(C)N)c1 (centres undefined)	inactive
CCON=O	inactive
CCCCCl	inactive
COC([CH2][Hg])CNC(=O)c1ccccc1OCC(=O)O (centres undefined)	inactive
CC(C)(O)C1C2OC(=O)C1C1(O)CC3OC34C(=O)OC2C14C (centres undefined)	inactive
C[CH2][Hg][S]c1ccccc1C(=O)O	2.24 µM (active)
O=C1C2CC=CCC2C(=O)N1SC(Cl)(Cl)Cl (centres undefined)	inactive
N#CN	inactive
O=C1CCCCC1CN1CCCCC1 (centres undefined)	inactive
CN1C2CCC1CC(OC(c1ccccc1)c1ccc(Cl)cc1)C2 (centres undefined)	5.01 µM (active)
COC1=CC=C2[C@H]3Cc4ccc(OC)c5c4[C@@]2(CCN3C)[C@H]1O5	inactive
S=C=S	inactive
O=[N+]([O-])C(Br)(CO)CO	inactive
COc1ccc2c3c1O[C@H]1C(=O)CC[C@H]4[C@@H](C2)N(C)CC[C@]314	inactive
CC(=O)O[C@H]1CC[C@H]2[C@@H]3CCC4=CC(=O)CCC4=C3C=C[C@]12C	inactive
CCCCCCCCOC(=O)c1ccccc1C(=O)OCCCCCCCC	inactive
O=C1CCO1	inactive
O=C(CS(=O)C(c1ccccc1)c1ccccc1)NO (centres undefined)	inactive
C=CCN1CC[C@]23c4c5ccc(O)c4O[C@H]2[C@@H](O)C=C[C@H]3[C@H]1C5	inactive

Compound	Potency
O=c1[nH]cc(N(CCCl)CCCl)c(=O)[nH]1	inactive
CCC(N)Cc1c[nH]c2ccccc12 (centres undefined)	inactive
C#CC(C)(O)CC (centres undefined)	inactive
CCCCNCC(O)c1ccc(O)cc1 (centres undefined)	inactive
O[C@H]1[C@H]2[C@H](O)CCCN2C[C@H]1O	inactive
C=CCN1CCC23c4c5ccc(O)c4O[C@H]2C(=O)CC[C@@]3(O)C1C5 (some centres undefined)	inactive
CC(=O)OO	inactive
CCCC(=O)OC(C(Cl)(Cl)Cl)P(=O)(OC)OC (centres undefined)	inactive
[N-]=[N+]=CC(=O)OCC(N)C(=O)O (centres undefined)	inactive
CC(C)CCON=O	inactive
COCC(C)N(C(=O)CCl)c1c(C)csc1C (centres undefined)	inactive
C[N+]1(C)CCCCC1COC(=O)C(O)(c1ccccc1)c1ccccc1 (centres undefined)	inactive
CCC1(c2ccccc2)C(=O)NC(=O)NC1=O	inactive
C[N+]1(C)C2CCC1CC(OC(=O)c1c[nH]c3ccccc13)C2 (centres undefined)	inactive
O=S(=O)(O)c1cc(O)ccc1O	inactive
FC(F)OC(F)(F)C(F)Cl (centres undefined)	inactive
CNC1(c2ccccc2Cl)CCCCC1=O (centres undefined)	inactive
c1ccc2sc(SNC3CCCCC3)nc2c1	inactive

Reference: PubChem BioAssay (NCATS)
